A selection: hits, their analogues and other compounds. The true share with any hit is near 12%.
Pf growth 96h – P. falciparum growth inhibition at 96 hour, primary screen for plastid delayed-death inhibitors; P. falciparum luciferase reporter growth, 96 h; Potency, µM (highest dose often 28.7 µM), without a hit: at the highest dose activity change, negative = inhibition, usual class: inhibitors; hit rate 6.9% among 320,000; further: on the % scale 0 is the no-effect control and ±100 the full control effect
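P. falciparum expressing integrated firefly luciferase grown in erythrocytes (2% hematocrit, 0.05% parasitemia final) with compounds for 96 hours at 37 C, 5% CO2. Growth inhibition read as loss of luminescence after adding luciferase detection reagent.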
SARS PLP yeast – inhibitors of SARS-CoV papain-like protease in yeast; Potency, µM (top dose mostly 32.9 µM), inactives show at the highest dose activity, positive = growth rescue, usual class: activators; S. cerevisiae expressing SARS-CoV PLpro, growth rescue; hit rate 0.19% among 330,000; calls by dose curve; further: 0% is about no effect; nearly all actives have a fitted effect of over 55% in size
Sm TGR inh – inhibitors of Schistosoma mansoni thioredoxin glutathione reductase; purified TGR, DTNB reduction, TNB absorbance 405 nm; Potency, µM (series often up to 114 µM), for the others: top-dose activity change, negative = inhibition, hits mostly inhibitors; Q962Y6; hit rate 3% among 360,000; further: on the % scale 0 is the no-effect control and ±100 the full control effect; nearly all actives have a fitted effect of over 60% in size
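Kinetic colorimetric format: TGR-catalysed, NADPH-driven DTNB reduction monitored via TNB absorbance. Enzyme dispensed at 20 nM; compound exposure 15 min at room temperature before reaction start.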
Pf growth 48h – P. falciparum growth inhibition at 48 hours (one generation). P. falciparum luciferase growth in erythrocytes, 48 h. Potency, µM (series often up to 28.7 µM), without a hit: top-dose activity change, negative = inhibition, most hits filed as inhibitors. hit rate 5.9% among 310,000; further: on the % scale 0 is the no-effect control and ±100 the full control effect
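A one-generation exposure of luciferase-tagged malaria parasites in RPMI 1640/Albumax erythrocyte culture, 37 C and 5% CO2. Inhibition is inferred from decreased luminescence after adding detection reagent.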
Active calls of the source: *; ? = inconclusive; / = no result given; [ ] = another dose, or the depositor's remark. Unless noted, the call rests on the fitted dose curve; in most records, active means well fitted curve in the direction sought with a large enough effect; inconclusive means small, poorly fitted or top-dose-only effect, or another doubt; inactive means no such curve, though single readings can be large; an effect the other way counts as inactive or inconclusive. Potency means the concentration at half of the fitted maximal effect.

SMILES	Pf growth 96h	SARS PLP yeast	Sm TGR inh	Pf growth 48h
Cc1cc(N2CCN(c3cccc(C(F)(F)F)c3)CC2)n2nc(-c3ccccc3C)nc2n1	/	/	-3.6%	/
O=C(/C=C/c1ccccc1)NC(NC(=S)Nc1ccc(Cl)cc1)C(Cl)(Cl)Cl (stereo unspecified)	1.4%	-8.0%	-0.6%	6.57µM*
COc1cc2ccnc(Cc3cccc(OC)c3OC)c2cc1OC	45.6%	0.2%	6.6%	-11.8%
NC1=NC(=O)/C(=C/c2ccc(-c3ccc(S(N)(=O)=O)cc3)o2)S1	30.8%	-0.2%	?	47.2%
Cc1ccc(C)c(Cn2c3ccccc3c3cnn(CC(=O)NCCCc4ccccc4)c(=O)c32)c1	/	/	-11.0%	/
COc1ccccc1C(=O)Nc1ccc2c(c1)CC1(C(=O)N(C)C(=O)N(C)C1=O)C1CCCN21 (stereo unspecified)	2.62µM*	1.9%	35.5µM*	?
CCc1ccc(NC(=O)N(Cc2c[nH]c3ccccc23)C2CCCCC2)cc1	/	/	5.0%	/
COc1ccc(-n2c(-c3ccccc3)nnc2-c2ccc(Cl)cc2)cc1	-24.1%	-2.0%	5.2%	12.9%
COc1ccc(C(=O)NNC(=O)c2ccc(S(=O)(=O)N3CC(C)OC(C)C3)cc2)cc1 (stereo unspecified)	1.47µM*	1.4%	-1.9%	-5.3%
CC12CC3CC(C)(C1)CC(Nc1nc(N4CCOCC4)nc4ccccc14)(C3)C2	1.31µM*	-0.4%	8.0%	1.65µM*
Cc1ccc(CNC(=O)c2ccc(CS(=O)Cc3ccccc3Cl)o2)cc1 (stereo unspecified)	-5.5%	-1.6%	35.5µM*	36.8%
CCCN1CCC(N2CCN(c3ccc([N+](=O)[O-])cc3)CC2)CC1	5.86µM*	-2.1%	2.9%	?
CCOc1ccc(-n2nc3c(Cl)nnc(C)c3c2C)cc1	0.522µM*	-1.6%	2.5%	0.329µM*
C#CCNC(=O)C1=C[C@H](c2ccc(Br)cc2)C[C@H](OCCCCO)O1	?	-1.8%	15.8µM*	?
Cc1ccc(OCCCCn2nnc3sc4c(c3c2=O)CCCC4)cc1	/	/	-0.1%	/
COCCN(CCOC)C(=O)c1ccc(CSc2nc3ccccc3s2)cc1	-0.7%	-6.7%	0.0%	31.6%
CCSc1nc2c(c(=O)[nH]1)C(c1ccncc1)C(C(=O)OC(C)C)=C(C)N2 (stereo unspecified)	10.4µM*	4.0%	-29.4%	?
O=C(c1ccc(CS(=O)(=O)c2ccc(Br)cc2)o1)N1CCCC1	7.38µM*	4.3%	0.0%	/
CCOC(=O)c1c(-c2ccccc2)c2cc(OC)ccc2n1CCCN(C)C	64.8%	-3.5%	1.5%	9.28µM*
Cc1cccc(NC2=C(Cl)C(=O)OC2OC(C)C)c1 (stereo unspecified)	-0.1%	-3.8%	-0.6%	2.5%
CCOc1ccc(C2=Nn3c(CC)nnc3SC2)cc1	?	3.8%	-22.4%	?
Cc1ccc(C)c(NC(=O)N2CCc3cc(S(=O)(=O)N4CCC(C)CC4)ccc32)c1	/	/	4.7%	/
O=C(NCc1ccc2c(c1)OCO2)C1CCN(c2ccc(S(=O)(=O)N3CCCC3)cc2)CC1	67.9%	-7.5%	1.4%	10.4µM*
CC1(c2ccccc2)NC(=O)N(CC(=O)N2CCN(S(=O)(=O)c3cccs3)CC2)C1=O (stereo unspecified)	12.8%	3.7%	2.0%	1.4%
CCC(C)C1/C=C\CC(NC(=O)OCC2c3ccccc3-c3ccccc32)CC(=O)N1Cc1ccccc1 (stereo unspecified)	/	2.8%	/	/
SMILES	Pf growth 96h	SARS PLP yeast	Sm TGR inh	Pf growth 48h
CCOc1cccc(C2c3c(oc4ccccc4c3=O)C(=O)N2c2nc(C)c(C(=O)OC)s2)c1 (stereo unspecified)	/	/	-6.3%	/
Cc1ccc(-c2cccc(C3CC=CC4C3C(=O)N(Cc3ccccc3)C4c3cc(C)ccc3F)c2)cc1 (stereo unspecified)	7.38µM*	1.0%	-24.7%	4.65µM*
CCc1ccc(Nc2cc(C)nc3nc(Cc4ccc(Cl)cc4)nn23)cc1	/	/	-6.7%	/
COC(=O)C1=CN(Cc2ccc(OC)cc2)C=C(C(=O)OC)C1c1cc(OC)c(OC)c(OC)c1	?	0.4%	13.5%	1.31µM*
O=C(COC(=O)C1CCCCC1)Nc1cccc(Br)c1	?	-7.5%	-1.4%	-15.0%
CN(C)c1ccc(S(=O)(=O)N2CCCCC2)cc1NC(=O)CCNC(=O)c1ccco1	?	-3.0%	?	11.7µM*
O=C(NCc1cc(C(F)(F)F)cc(C(F)(F)F)c1)C1CC(c2c(Cl)cccc2Cl)=NO1 (stereo unspecified)	?	?	7.8%	-2.2%
CCOC(=O)N1CCN(c2c(NCc3cccs3)c(=O)c2=O)CC1	11.7µM*	-0.5%	5.2%	/
